# Assay outcomes: PubChem, National Center for Advancing Translational Sciences (NCATS)
# The list is not random: actives were taken first. Their share in the collection is about 8%.
# HT1080 IDH1KD tx: HT-1080 IDH1 knockdown cell toxicity (counter line) | HT-1080 IDH1 knockdown viability, ATP luminescence, 48 h | Potency, µM (series often up to 46.1 µM), for the others: at the highest dose activity, negative = toxicity, most hits filed as cytotoxic | AID 686971 | 360,000 tested, 2% active;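 also: 0% = DMSO wells and -100% = cell-free medium wells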
#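 Viability of IDH1-knockdown HT-1080 fibrosarcoma cells was assessed by CellTiter-Glo after 48 h at 37 °C with titrated compound; concentration-effect curves were classified by fit quality and response size.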
# KB-V1 cytotox: kills drug-selected multidrug resistant KB-V1 cells; Potency, µM (titrated, usually from 46.1 µM), hits mostly cytotoxic; 400,000 tested, 3.4% active; AID 1347076; KB-V1 MDR cells viability, CellTiter-Glo, 72 h; also: % is scaled to controls: 0 for no effect and ±100 for the full control effect; nearly all actives have a fitted effect of over 60% in size
#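 Readout: CellTiter-Glo luminescence, 10 min after addition. Cells: KB-V1 MDR subline, 72 h at 37 degrees C with compound. Analysis: corrected, normalized data fitted to concentration-effect curves.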
# KB-3-1 tox: kills parental KB-3-1 adenocarcinoma cells; KB-3-1 viability, CellTiter-Glo ATP luminescence, 72 h; Potency, µM (highest dose often 46.1 µM), most hits filed as cytotoxic; 400,000 tested, 1.4% active; AID 1347075; also: % is scaled to controls: 0 for no effect and ±100 for the full control effect; nearly all actives have a fitted effect of over 60% in size
#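 Multi-concentration cytotoxicity screen in KB-3-1 cells grown in DMEM lacking phenol red with 10% FBS. After 72 h at 37 °C with compound, ATP-dependent luminescence was recorded.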
# SW480 rereplic: induces DNA re-replication in SW480 colon adenocarcinoma cells. SW480 DNA re-replication, Hoechst DNA content imaging, 48 h. Potency, µM (highest dose often 46.1 µM), inactives show at the top dose re-replication activation, hits mostly activators. 340,000 tested, 1.8% active. AID 624297; also: % of control where 0% means no effect; nearly all actives have a fitted effect of over 55% in size
#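 Readout is total intensity of Hoechst-stained nuclei, excited at 405 nm and collected at 500-530 nm. Compound treatment lasted 48 hr at 37 C in 5% CO2 before staining.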
# HT1080-NT tox: kills 2HG-producing HT-1080-NT fibrosarcoma cells; AID 686970; 360,000 tested, 1.6% active; Potency, µM (highest dose often 46.1 µM), without a hit: at the highest dose activity, negative = less viability, actives largely listed as cytotoxic; HT-1080-NT fibrosarcoma viability, CellTiter-Glo ATP luminescence, 48 h;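 also: NT is the 2HG producing partner of a matched IDH1 knockdown line; 0% = DMSO-treated cells and -100% = media-only wells without cells; nearly all actives have a fitted effect of over 55% in size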
#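 Viability of the 2HG-overproducing fibrosarcoma line after 48 hours of compound exposure at 37 degrees C was determined by luminescence with CellTiter-Glo, and concentration-effect curves were then fitted and categorized.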
# MCF10A rereplic: inducers of DNA re-replication in MCF 10A breast cells; MCF 10A DNA re-replication, Hoechst nuclear intensity, 48 h; Potency, µM (highest dose often 46.1 µM), inactives show at the highest dose activity, positive = re-replication, actives largely listed as activators; 350,000 tested, 2.9% active; AID 624296; also: % of control where 0% means no effect; nearly all actives have a fitted effect of over 50% in size
# The depositor's hits bear a star; i = inactive; ? = inconclusive; nt = no result shown; [ ] = dose if it differs, or a comment. Calls follow the shape of the dose curve; as a rule, active = well fitted curve in the direction sought with a large enough effect; inconclusive = small, poorly fitted or top-dose-only effect, or another doubt; inactive = no such curve, though single readings can be large; an effect the other way counts as inactive or inconclusive. Potency is read from the fitted curve at half-maximal effect.
SMILES,HT1080 IDH1KD tx,KB-V1 cytotox,KB-3-1 tox,SW480 rereplic,HT1080-NT tox,MCF10A rereplic
CCCCCCCCOC(=O)c1cc([N+](=O)[O-])c(Sc2ncnc3nc[nH]c23)c([N+](=O)[O-])c1,13µM*,?,?,?,?,3.8%
CCOC(=O)c1c(C)[nH]c(C(=O)OCC(=O)Nc2cc(Cl)ccc2OC)c1C,?,9.2µM*,i,?,-18.6%[9.24 µM],8.7%
CCCCN1CC(O)C(O)C(O)C1CO (stereo not drawn),nt,nt,nt,2.3%,nt,-0.9%
Cc1ccc(-c2csc(Cc3nc(-c4ccc5c(c4)CCC(=O)N5)cs3)n2)cc1,-4.5%,?,i,3.2%,?,7.0%
Cc1cccc(NC(=O)c2ccc(-n3cnc4cccnc43)cc2)c1C,nt,i,?,nt,nt,nt
O=S1(=O)N=C(Oc2ccc3ccccc3c2)c2ccccc21,nt,i,i,nt,nt,nt
COCc1cc(C)nc(OCC(=O)N/N=C/c2ccccc2O)c1C#N,18.4µM*,i,i,5.3%,?,8.1%
CC(C)N1CCN(c2ccc(OCC3COC(Cn4cncn4)(c4ccc(Cl)cc4Cl)O3)cc2)CC1 (stereo not drawn),-1.4%,1.16µM*,?,?,-1.6%,?
CCOc1ccccc1CNc1nc2nc(C)c(CC(=O)OC)c(=O)n2[nH]1,nt,?,i,nt,nt,nt
CN1/C(=C/C2CC(=O)N(c3cccc4ccccc34)C2=O)C(C)(C)c2ccccc21 (stereo not drawn),14.1%,i,i,18.4µM*,3.2%,?
CCOc1ccc(NC(=O)Nc2c[nH]c(=O)[nH]c2=O)cc1,nt,i,i,nt,nt,nt
COc1ccc(CNn2c(-c3cccs3)nc3ccccc3c2=O)cc1OC,-27.8%,23.1µM*,i,?,-27.2%,?
COCCNC(=O)/C(C#N)=C/c1c(N2CCN(c3ccccc3)CC2)nc2ccccn2c1=O,0.4%,i,i,-5.5%,24.8%,23.6%
CN1C(=O)S/C(=C\c2ccccc2OCc2ccc(C(=O)O)cc2)C1=O,-3.1%,?,i,4.2%,-1.3%,?
COc1cc(C(=O)Nc2cc(C)c(O)c(-c3nc4cc(Cl)ccc4o3)c2)cc(OC)c1OC,nt,i,7.31µM*,nt,nt,nt
Cn1c2c(c(O)c(-c3ccccc3)c1=O)C(=O)CC(C)(C)C2,18.9%,i,i,2.6%,?,2.1%
COc1ccc(CCNC(=O)/C=C/c2ccc3ccccc3n2)cc1OC,23.1µM*,18.4µM*,?,20.6µM*,?,16.4µM*
CCC(CO)Oc1cc(NCc2ccncc2)c2ncn(C(C)C)c2c1 (stereo not drawn),0.0%,i,i,3.0%,11.2%,18.0%
CC1(C)OB(c2cnc(C#N)nc2)OC1(C)C,-0.9%,nt,nt,nt,-0.2%,nt
COc1ccc(CCNC(=O)c2cc3cc(Cl)ccc3nc2N)cc1OC,18.4µM*,i,i,nt,-7.2%,nt
Cc1cc([N+](=O)[O-])ccc1NCc1ccccc1[N+](=O)[O-],-12.5%,i,?,1.1%,-11.9%,18.6%
CCOC(=O)c1c(NC(=O)COc2ncnc3ccccc23)sc(C)c1CC,-8.3%,?,i,-0.4%,-1.1%,?
COc1cc(/C=N/NC(=O)c2ccncc2)ccc1OCc1cnc(Cl)s1,-14.5%,i,i,-5.6%,-8.3%,-1.1%
CCN(CC(=O)Nc1ccccc1-c1ccccc1)Cc1nc2ccccc2c(=O)[nH]1,4.61µM*,?,8.2µM*,?,5.8µM*,6.51µM*
COc1ccc(NC(=O)/C(Cl)=C(/Cl)S(=O)Cc2ccccc2)cn1 (stereo not drawn),1.46µM*,8.2µM*,5.8µM*,?,5.8µM*,?
SMILES,HT1080 IDH1KD tx,KB-V1 cytotox,KB-3-1 tox,SW480 rereplic,HT1080-NT tox,MCF10A rereplic
Cc1cn2c(=O)c(S(=O)(=O)NC(C)c3ccccc3)c(C)nc2s1 (stereo not drawn),nt,i,i,nt,nt,nt
CCn1c(-c2ccc(OC)c(OC)c2)n[nH]c1=S,4.4%,?,?,-3.4%,8.7%,-7.8%
O=C(Nc1ccc(F)cc1)c1cc(-c2ccccn2)nc2c(Cl)cccc12,-10.6%,i,?,?,-9.1%,?
Cc1c(-c2ccccc2)[nH]n2c(=O)c3c(nc12)CCCC3,-2.0%,20.6µM*,i,?,9.5%,6.3%
CC(=O)Nc1ccc(OCc2ccc(S(=O)(=O)Cc3ccccc3)cc2)cc1,1.2%,?,i,1.2%,6.8%,-4.4%
O=C(c1ccc2c(c1)OCCCO2)N1CCCCC1,0.6%,i,i,-32.4%,2.8%,-0.9%
O=C1C2C3C=CC(CNS(=O)(=O)c4ccccc4[N+](=O)[O-])(O3)C2C(=O)N1c1ccccc1 (stereo not drawn),3.2%,?,i,?,-7.2%,20.6µM*
COc1ccc(-c2nc(N3CCC(C)CC3)[nH]c(=O)c2C#N)cc1,-20.6%,?,i,?,0.0%,3.66µM*
C=CCn1c(CCNC(=O)c2ccc(Cl)c(Cl)c2)nnc1SCCOc1ccc(OC)cc1,?,5.17µM*,i,9.5%,?,20.6µM*
COc1cccc(Sc2ccccc2/C=N/NC(N)=O)c1,?,?,2.91µM*,6.51µM*,?,?
O=C(Nc1ccc(S(=O)(=O)N2CCOCC2)cc1)c1ccc(CN2CCc3ccccc3C2)cc1,20.6µM*,2.91µM*,?,4.9%[9.22 µM],?,?
c1ccc(Nc2ncnc3sccc23)cc1,0.3%,i,i,-24.9%,-6.8%,?
O=C(NCCC(=O)N1CCN(c2cccc(Cl)c2)CC1)c1ccc(Br)cc1,?,23.1µM*,i,1.7%,-2.9%,?
N#Cc1c(-c2ccccc2)cc(C2CC2)nc1SCC(=O)c1cccs1,21.4%,?,i,9.2µM*,15.0%,16.5%
CCOc1ccccc1NC(=O)C(OC(=O)c1ccc(O)cc1)c1ccccc1 (stereo not drawn),23.1µM*,14.6µM*,?,9.1%,?,8.9%
CC(NC(=O)/C(C#N)=C/c1ccc([N+](=O)[O-])o1)c1ccccc1 (stereo not drawn),6.51µM*,i,?,3.66µM*,-22.8%,3.66µM*
O=c1[nH]c2cc(Br)cnc2nc1/C=C(\O)c1ccc(F)cc1,-21.9%,i,i,18.2%,8.9%,7.31µM*
COC(=O)c1c(NC(=S)NNS(=O)(=O)c2ccc(OC)cc2OC)sc2c1CCCCCC2,-0.8%,nt,nt,-4.4%,0.0%,?
O=C(Nc1ccccc1C(=O)OCc1cc(=O)n2ccsc2n1)c1ccc(Cl)cc1,nt,i,i,nt,nt,nt
O=C(CNS(=O)(=O)c1ccc(Br)s1)NCc1ccccc1,0.0%,i,i,2.82µM*,-2.1%,?
CCC(CN(C)C)Oc1cc(NCc2ccccc2)c2ncn(C(C)C)c2c1 (stereo not drawn),-12.6%,i,i,18.4µM*,-12.5%,?
